Screens deposited in PubChem by National Center for Advancing Translational Sciences (NCATS).
SW480 rereplic: DNA re-replication induction in SW480 cells; SW480 DNA re-replication, Hoechst DNA content imaging, 48 h; Potency, µM (highest dose often 46.1 µM), for inactives: at the top dose re-replication activation, most hits filed as activators; 340,000 compounds, 1.8% hits; also: % of control where 0% means no effect; nearly all actives have a fitted effect of over 55% in size
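First, 250 cells per well were seeded. Next, compound or vehicle (23 nL) was pinned in, plates sat 48 hr at 37 C. Finally Hoechst was added for 40 min before fluorescence scanning.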
KB-3-1 tox: KB-3-1 parental cell cytotoxicity; KB-3-1 viability, CellTiter-Glo ATP luminescence, 72 h; Potency, µM (doses to about 46.1 µM), most hits filed as cytotoxic; 400,000 compounds, 1.4% hits; AID 1347075; also: % is scaled to controls: 0 for no effect and ±100 for the full control effect; nearly all actives have a fitted effect of over 60% in size
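Cytotoxicity in the drug-sensitive parental line KB-3-1 was scored as loss of CellTiter-Glo luminescence following 72 h incubation with compound. Values come from curve fitting of normalized concentration-response data.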
12-LOX inh: blocks human arachidonate 12S-lipoxygenase. purified 12hLO, xylenol orange hydroperoxide absorbance. Potency, µM (series often up to 108 µM), for inactives: at the highest dose activity change, negative = inhibition, actives largely listed as inhibitors. 580,000 compounds, 1.1% hits. P18054. AID 1671190; also: % is scaled to controls: 0 for no effect and ±100 for the full control effect
Target sequence (P18054 whole entry, looked up): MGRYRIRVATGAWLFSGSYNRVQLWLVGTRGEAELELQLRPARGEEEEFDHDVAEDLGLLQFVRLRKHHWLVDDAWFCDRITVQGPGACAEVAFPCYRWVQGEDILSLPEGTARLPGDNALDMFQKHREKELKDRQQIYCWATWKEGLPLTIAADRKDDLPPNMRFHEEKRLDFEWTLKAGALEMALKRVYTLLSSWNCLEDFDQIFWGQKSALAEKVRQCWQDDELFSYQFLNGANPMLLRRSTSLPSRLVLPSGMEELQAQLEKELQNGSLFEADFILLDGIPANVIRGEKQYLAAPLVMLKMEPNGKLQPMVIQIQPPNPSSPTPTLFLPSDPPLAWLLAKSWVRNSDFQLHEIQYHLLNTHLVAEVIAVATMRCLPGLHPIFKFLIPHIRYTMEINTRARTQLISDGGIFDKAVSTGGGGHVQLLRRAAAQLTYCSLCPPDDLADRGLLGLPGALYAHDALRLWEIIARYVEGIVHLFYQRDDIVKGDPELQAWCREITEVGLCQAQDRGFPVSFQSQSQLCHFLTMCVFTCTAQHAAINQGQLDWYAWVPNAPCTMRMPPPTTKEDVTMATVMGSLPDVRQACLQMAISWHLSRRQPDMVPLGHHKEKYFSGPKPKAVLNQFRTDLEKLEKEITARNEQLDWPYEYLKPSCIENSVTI
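Purified human 12hLO at 150 nM in 25 mM Hepes, 0.01% Triton X-100, pH 7.0, preincubated 15 min at room temperature with compound. Reaction started with 40 uM arachidonic acid, 30 min at room temperature. Hydroperoxide measured by Fe-xylenol orange, 573/405 nm absorbance ratio.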
PINK1 expr mod: PINK1 expression modulation. PINK1 immunofluorescence, high-content cytometry, 24 h. Potency, µM (series often up to 76.6 µM), inactives show at the top dose activation (PINK1 increase), usual class: activators. 410,000 compounds, 0.2% hits; active = well fitted activation curve with a large enough effect; inconclusive = small, poorly fitted or top-dose-only effect; cell line not stated here; also: % of control where 0% means no effect; nearly all actives have a fitted effect of over 65% in size
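Measures PINK1 amount and localization on or inside mitochondria by immunofluorescence. Stable cells get compounds at 5 concentrations for 24 hours before fixation and staining; CCCP controls included.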
KB-V1 cytotox: kills drug-selected multidrug resistant KB-V1 cells; 400,000 compounds, 3.4% hits; Potency, µM (top dose mostly 46.1 µM), hits mostly cytotoxic; KB-V1 MDR cells viability, CellTiter-Glo, 72 h; also: % is scaled to controls: 0 for no effect and ±100 for the full control effect; nearly all actives have a fitted effect of over 60% in size
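Drug-selected KB-V1 cells, grown in DMEM lacking phenol red with 10% FBS, receive compound titrations; after three days at 37 degrees C, surviving cell ATP is quantified by CellTiter-Glo luminescence and responses normalized and curve-fitted.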
MCF10A rerep: induces DNA re-replication in MCF 10a normal breast cells; Potency, µM (highest dose often 46.1 µM), inactives show at the highest dose activity, positive = re-replication, most hits filed as activators; MCF 10A DNA re-replication, Hoechst nuclear intensity, 48 h; 350,000 compounds, 2.9% hits; also: % of control where 0% means no effect; nearly all actives have a fitted effect of over 50% in size
Active calls of the source: *; i = inactive; u = inconclusive; x = not tested or not shown; [ ] = dose if it differs, or a comment. Only some compounds are listed: those with a hit (about 5.8% of all), similar ones and a draw of the others. Unless noted, calls follow the shape of the dose curve; as a rule, active = well fitted curve in the direction sought with a large enough effect; inconclusive = small, poorly fitted or top-dose-only effect, or another doubt; inactive = no such curve, though single readings can be large; an effect the other way counts as inactive or inconclusive. Potency is read from the fitted curve at half-maximal effect.

SMILES	SW480 rereplic	KB-3-1 tox	12-LOX inh	PINK1 expr mod	KB-V1 cytotox	MCF10A rerep
CCNC(=O)CN(CCc1ccccc1)S(=O)(=O)c1ccc(OC)cc1	-6%	i	-25%	-3%	21µM*	-3%
N#CCCN1CCN(c2cc(C(=O)O)c3cc(NC(=O)C4CCCC4)ccc3n2)CC1	x	x	-84%	x	x	x
CNC(=S)NNC(=O)c1ccc(C)s1	x	x	24%	x	x	x
CCn1nc(NC(=O)C(C)(C)C)c2cc3cccc(C)c3nc21	u	i	-13%	2%	i	6.5µM*
O=C(Nc1ccc2c(N3CCOCC3)ncnc2c1)c1ccc(Br)o1	x	x	66%	x	x	x
CN(CC(=O)Nc1ccc(Cl)c(C(F)(F)F)c1)C(=O)c1ccc(OCC2CCCO2)cc1 (centres undefined)	11%	u	-12%	u	7.3µM*	14%
CC(C)(C)c1ccc(-c2conc2N)cc1	u	i	0%	9%[38.3 µM]	i	18µM*
CC(=O)Nc1ccc2ccccc2c1	-13%	i	x	-1%[38.3 µM]	i	18%
Cc1ccccc1OCC(=O)Nc1nnc(-c2ccncc2)s1	u	i	u	-2%	i	8%
Cc1ccccc1-c1nc(CN2CCC(C(=O)NCCc3ccccc3)CC2)c(C)o1	x	i	0%	-1%	i	x
N#C/C(=C\c1ccc(O)c(Br)c1)c1nc2ccccc2[nH]1	x	x	-7%	x	x	x
Cn1nccc1NS(=O)(=O)c1ccc(C(C)(C)C)cc1	-4%	i	17%	-1%	u	8%
CCOCCCNc1nc2c(c(=O)[nH]c(=O)n2C)n1CCC(C)C	x	x	24%	x	x	x
CCN(CCNC(=O)CC1=C2CCCCC2N(C)C1=O)Cc1ccccc1 (centres undefined)	x	x	5%	x	x	x
O=C(O)c1cccc(NCc2ccc(Cl)cc2)c1	x	x	-5%	x	x	x
CC(=O)Nc1ccc(SCC(=O)c2cc(C)n(-c3ccccc3F)c2C)cc1	15%	u	-14%	8%	u	23µM*
COc1ccc(NC(=O)C2Cc3c(-c4cccc(C(C)=O)c4)ccnc3O2)cn1 (centres undefined)	x	2.1µM*	3%	10%	i	x
O=C(c1ccco1)N1CCN(c2ncnc3c2nnn3Cc2ccccc2Cl)CC1	-16%	i	i	2%	5.8µM*	-8%
COc1cc(/C=C/C(=O)N2C(=O)c3cccc(N)c3C2=O)cc(OC)c1OC	u	i	2%	7%	i	9.2µM*
Cc1cccc(N2NC3(CCCC(C)C3)NC2=S)c1C (centres undefined)	x	x	8.9µM*	x	x	x
CCN(CC)/C(Sc1ccccc1)=C(\C(Cl)=C(Cl)Cl)[N+](=O)[O-]	u	i	-18%	0%	i	9%
Cc1cc(C)nc(SCC(=O)c2ccc3c(c2)OCCO3)n1	0%	i	2%[57.4 µM]	x	u	15µM*
O=C1OCC2(CCN(Cc3ccc4c(c3)CCO4)C2)N1Cc1ccccc1 (centres undefined)	x	x	56µM*	x	x	x
C=CCc1c(C)nc(C)nc1N/N=C/c1ccc([N+](=O)[O-])cc1	3%	i	14%	-1%	i	-2%
CCN1/C(=C\C(=S)Nc2ccccc2)Sc2ccccc21	2%	u	32µM*	u	i	7%
SMILES	SW480 rereplic	KB-3-1 tox	12-LOX inh	PINK1 expr mod	KB-V1 cytotox	MCF10A rerep
COc1ccc(C(=O)N[C@@H]2CCC[C@@H]2C(=O)NCCCN2CCCc3ccccc32)cc1	x	x	276%	x	x	x
CCCN1C/C(=C/c2cccc([N+](=O)[O-])c2)C(=O)/C(=C/c2cccc([N+](=O)[O-])c2)C1	1.6µM*	u	15%	-2%	u	0.92µM*
COc1ccc(C(=O)C(OC(=O)c2ccccc2Cl)c2ccccc2)cc1 (centres undefined)	-11%	i	13%	0%	i	1%
Cc1cc(C)c2c(c1)cc(C)c1nnc(SCC(=O)N3CCCc4ccccc43)n12	2%	i	0%	2%	u	13%
CC(C)=CCc1c(O)cc2c(=O)c3ccc(O)cc3oc2c1O	3%	i	u	3%	u	15%
O=C(CC12CC3CC(CC(C3)C1)C2)NC(=S)NCc1ccccc1	2%	i	28µM*	11%	i	u
OC[C@@H]1[C@@H](c2ccccc2)C(c2ccccc2)=NN1c1ccccc1	u	i	u	15%	i	u
Cc1ccc(Cl)cc1-n1ncc2c(NC3CCCCCC3)ncnc21	x	21µM*	u	u	u	x
Cn1c(-c2ccc(C#N)cc2)c(C#Cc2ccccc2)c2ccccc21	1.3µM*	i	-17%	2%	i	u
Cc1cccc(NC2=C(Cl)C(=O)OC2OC(=O)c2ccco2)c1 (centres undefined)	4.6µM*	i	-10%	5%	i	u
C/C(=N\NC(=O)c1ccccc1O)c1ccc(Br)s1	x	i	-3%	1%	u	7%
CSc1nc(C)c2c(n1)N(c1ccc(F)cc1)CC2	-6%	i	-1%	5%	i	13%
O=C(Oc1c(Cl)cc(Cl)c2cccnc12)c1cccc([N+](=O)[O-])c1	u	15µM*	x	2%	i	10µM*
CCOC(=O)C1C(=O)C=C(/C=C/c2ccco2)CC1c1ccccc1 (centres undefined)	x	x	6.3µM*	x	x	x
COc1ccc(S(=O)(=O)NCc2ccccn2)cc1C	x	i	-11%	0%	i	x
O=C(CN1C(=O)NC2(CCCC2)C1=O)OCc1ccc(Br)cc1	-34%	i	20%	0%	i	5%
CCOc1cc(-c2sc(Nc3cc(C)ccc3OC)n[n+]2-c2ccccc2)ccc1OC	-8%[9.22 µM]	u	u	14%	i	u
OC(CN1CCOCC1)CN1CCOCC1	-1%	i	u	4%	i	-3%
O=C(Nc1nc2ccccc2s1)c1cc2c(s1)-c1ccccc1OC2	6.5µM*	i	298%	-1%	i	u
CC(C)OC(=O)c1nc2ccccc2nc1N1CCN(c2ccc(F)cc2)CC1	x	x	-44%	x	x	x
Nc1c(C(=O)NCc2ccc(F)cc2)c2nc3ccccc3nc2n1CCCN1CCOCC1	3.7µM*	u	u	-3%	u	u
CCC(C)Sc1ccc([C@@H]2[C@H]3C(=O)N(CC)C(=O)[C@H]3[C@]3(C(=O)OC)CCCCN23)cc1 (some centres undefined)	u	u	u	15%	10µM*	8%
C[n+]1ccccc1/C=C1\Sc2ccccc2N1CCO	-1%	21µM*	224%	0%	i	16%
Cc1cc(C)c(C)c(S(=O)(=O)ON2C(=O)c3ccccc3C2=O)c1C	21µM*	i	-26%	0%	i	7.3µM*
COc1ccc(-c2csc(=NCCO)n2-c2ccccc2)cc1	-5%	u	u	0%	u	u
CN1CCN(CCCNC(=O)c2ccc(/C=C3/Sc4ccccc4N(Cc4cccc(Cl)c4)C3=O)cc2)CC1	u	i	u	-1%	u	u
CS(=O)(=O)N1CC2(CCCN2Cc2cccc(C(N)=O)c2)Cc2ccccc21 (centres undefined)	x	x	34%	x	x	x
